Compound activity: PubChem BioAssay, several laboratories
TWEAK-Fn14 inh = inhibitors of TWEAK-Fn14 signaling, primary screen, luciferase reporter cells, uHTS | TWEAK-stimulated Fn14 reporter cells, luciferase luminescence, 8 h | 360,000 tested, 2% active | AID 1159606, 2016 | inhibition, % at 10 µM; in the data active = inhibition above about 50%
LMP1 NFkB inh = EBV LMP1-driven NF-kappaB luciferase reporter inhibitors, primary screen, cell-based, luminescence, single point; 350,000 tested, 0.69% active; inhibition, % at 12.5 µM; AID 504558, 2011; LMP1-induced NF-kappaB luciferase reporter cells; in the data active = inhibition above about 41%;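 also: 0% = neutral control wells and 100% = reference inhibitor control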
Shn3 3UTR inh = reduction of Shn3 3'UTR firefly luciferase signal, primary screen, Schnurri-3 inhibitor project, cell-based, Clone20 osteoblasts, set 2; 360,000 tested, 0.52% active; Clone20 osteoblast Shn3 3'UTR firefly luciferase, 24 h; AID 588674, 2011; inhibition, % at 12.5 µM;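 active = mean inhibition of at least 75% with every replicate also reaching 75%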;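 also: 0% = median of neutral control wells and 100% = pilot-screen positive control compound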
HIF-2a block = HIF-2a reporter inhibitors, primary screen, luminescence, 786-0 RCC cells | 786-0 RCC cells HIF-2a reporter, luciferase luminescence, overnight | inhibition, % at 18.8 µM | 360,000 tested, 0.72% active | AID 624352, 2012;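 active = inhibition of the luminescence signal of 40% or more relative to plate controls, in a single-dose primary screen at 18.75 µM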
MITF TRPM1 inh = inhibitors of MITF-dependent TRPM1 promoter reporter, primary screen, cell-based, SK-MEL-5, single point, luciferase. inhibition, % at 12.5 µM. SK-MEL-5 TRPM1 promoter luciferase, 24 h. 330,000 tested, 0.83% active;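 active = mean inhibition across replicates of 60% or more, whatever share of single replicates reaches that level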
TROY signal inh = inhibitors of TROY-driven NF-kB signaling, primary screen, Q293 LMP1-TROYcd cells, NF-kB luciferase, uHTS; 360,000 tested, 0.98% active; inhibition, % at 10 µM; Q293 LMP1-TROYcd NF-kB luciferase reporter, 4 h;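 active = compounds whose plate-normalised and pattern-corrected inhibition of the luciferase reporter signal at the single screening dose is 50% or more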
Numbers without * were called inactive. Hits are enriched below; roughly 3.4% of the tested compounds scored in any of these assays.

Results for CCOC(=O)C1=C(CC)Nc2ccccc2N=C1NC(=O)Nc1ccc(Cl)c(Cl)c1 ?
TWEAK-Fn14 inh: 73*; LMP1 NFkB inh: 39; Shn3 3UTR inh: 23; HIF-2a block: -72; MITF TRPM1 inh: -2; TROY signal inh: 53*

Results for COC(=O)C1CCN(C(=O)CCCOc2ccccc2)CC1 ?
TWEAK-Fn14 inh: 51*; LMP1 NFkB inh: 10; Shn3 3UTR inh: -78; HIF-2a block: -112; MITF TRPM1 inh: -49; TROY signal inh: -5

How did Cc1cc(C(=O)COC(=O)Cc2n[nH]c(=O)c3ccccc23)c(C)n1-c1ccc2c(c1)OCCO2 do in these assays?
TWEAK-Fn14 inh: 68*; LMP1 NFkB inh: 14; Shn3 3UTR inh: 25; HIF-2a block: -2; MITF TRPM1 inh: 11; TROY signal inh: 39

What do the screens show for `CCOC(=O)Nc1ccc2c(c1)C(=NO)c1ccccc1-2`?
TWEAK-Fn14 inh: -10; LMP1 NFkB inh: -59; Shn3 3UTR inh: 92*; HIF-2a block: -288; MITF TRPM1 inh: -46; TROY signal inh: -14

Results for Cc1ccc(CSc2nc3ccncc3[nH]2)cc1 ?
TWEAK-Fn14 inh: 38; LMP1 NFkB inh: 47*; Shn3 3UTR inh: 20; HIF-2a block: -19; MITF TRPM1 inh: 0; TROY signal inh: -3

Results for CCOC(=O)C1=C(C)N(CCCC(=O)O)C(=O)NC1c1ccccc1 (stereo unspecified) ?
TWEAK-Fn14 inh: 4; LMP1 NFkB inh: 2; Shn3 3UTR inh: -4; HIF-2a block: 8; MITF TRPM1 inh: 3; TROY signal inh: 0

How did CCOc1ccc(NS(=O)(=O)c2cc(C(=O)NCCN3CCOCC3)ccc2C)cc1 do in these assays?
TWEAK-Fn14 inh: 25; LMP1 NFkB inh: -1; Shn3 3UTR inh: 92*; HIF-2a block: 0; MITF TRPM1 inh: -4; TROY signal inh: 8

Results for CCN1C(=O)/C(=C/c2nc3ccccc3c(=O)n2-c2ccc(C)cc2)c2ccccc21 ?
TWEAK-Fn14 inh: 67*; LMP1 NFkB inh: 14; Shn3 3UTR inh: -19; HIF-2a block: 33; MITF TRPM1 inh: 19; TROY signal inh: 13

Results for Oc1ccccc1N=N/C(=N/Nc1ccccc1O)c1ccccc1 ?
TWEAK-Fn14 inh: 19; LMP1 NFkB inh: -3; Shn3 3UTR inh: -7; HIF-2a block: 13; MITF TRPM1 inh: -3; TROY signal inh: 5

Results for O=C(Nc1ccc2ccccc2c1)c1ccccc1O ?
TWEAK-Fn14 inh: 90*; LMP1 NFkB inh: -24; Shn3 3UTR inh: -13; HIF-2a block: -49; MITF TRPM1 inh: -5; TROY signal inh: 59*

How did COC(=O)c1cc(C(=O)c2ccc(C(C)(C)C)cc2)c[nH]1 do in these assays?
TWEAK-Fn14 inh: 6; LMP1 NFkB inh: -26; Shn3 3UTR inh: 7; HIF-2a block: -198; MITF TRPM1 inh: -12; TROY signal inh: -10

What do the screens show for `COCCN(C(=O)CC1C(=O)NCCN1CC(c1ccccc1)c1ccccc1)C(C)C` (stereo unspecified)?
TWEAK-Fn14 inh: 0; LMP1 NFkB inh: 0; Shn3 3UTR inh: -4; HIF-2a block: 23; MITF TRPM1 inh: 5; TROY signal inh: -2

Results for O=c1c2sc(-c3ccccc3)cc2nc2n1CCC2 ?
TWEAK-Fn14 inh: 74*; LMP1 NFkB inh: 24; Shn3 3UTR inh: -26; HIF-2a block: -35; MITF TRPM1 inh: 12; TROY signal inh: 22

Results for CC1Cc2ccccc2N1C(=O)Cn1nnc(-c2ccccc2NC(=O)C2CCC2)n1 (stereo unspecified) ?
TWEAK-Fn14 inh: 45; LMP1 NFkB inh: 8; Shn3 3UTR inh: 21; HIF-2a block: 4; MITF TRPM1 inh: 6; TROY signal inh: 59*

How did COc1ccc2nc(C)cc(Nc3ccc(N4CCN(C)CC4)cc3)c2c1 do in these assays?
TWEAK-Fn14 inh: -50; LMP1 NFkB inh: -9; Shn3 3UTR inh: -17; HIF-2a block: -47; MITF TRPM1 inh: 97*; TROY signal inh: -112

What do the screens show for `O=c1ccc2ccccc2c2ccccc12`?
TWEAK-Fn14 inh: 94*; Shn3 3UTR inh: 60; HIF-2a block: 95*; TROY signal inh: 52*

How did COc1ccc(C(=O)N2N=C(c3ccc(NS(C)(=O)=O)cc3)CC2c2cccs2)cc1 (stereo unspecified) do in these assays?
TWEAK-Fn14 inh: 22; LMP1 NFkB inh: 8; Shn3 3UTR inh: 4; HIF-2a block: 7; MITF TRPM1 inh: 0; TROY signal inh: 51*

How did O=C1NC(c2ccc(Cl)cc2)Nc2ccccc21 (stereo unspecified) do in these assays?
TWEAK-Fn14 inh: -3; LMP1 NFkB inh: 7; Shn3 3UTR inh: -3; HIF-2a block: -17; MITF TRPM1 inh: 5; TROY signal inh: -1

How did O=C1CC(c2ccc(O)c(O)c2)Oc2c1ccc(O)c2O (stereo unspecified) do in these assays?
TWEAK-Fn14 inh: 62*; LMP1 NFkB inh: 0; Shn3 3UTR inh: -6; HIF-2a block: 13; MITF TRPM1 inh: -8; TROY signal inh: -3

How did O=C(Nc1ccc(-c2cn3ccccc3n2)cc1)c1ccc(Cl)cc1 do in these assays?
TWEAK-Fn14 inh: -21; LMP1 NFkB inh: -1; Shn3 3UTR inh: 11; HIF-2a block: -36; MITF TRPM1 inh: -6; TROY signal inh: -37

Results for COc1ccc([C@H]2CC(=O)C=C(c3ccc(C)c([N+](=O)[O-])c3)C2)cc1 ?
TWEAK-Fn14 inh: -23; LMP1 NFkB inh: -8; Shn3 3UTR inh: -22; HIF-2a block: -219; MITF TRPM1 inh: -46; TROY signal inh: -38

What do the screens show for `Cc1cc(C(=O)N2CCc3ccccc32)n(-c2ccccc2)n1`?
TWEAK-Fn14 inh: 5; LMP1 NFkB inh: -7; Shn3 3UTR inh: 25; HIF-2a block: 16; TROY signal inh: 12

What do the screens show for `Cn1c(SCC(=O)Nc2nc3ccccc3s2)nnc1-c1ccccc1`?
TWEAK-Fn14 inh: -3; LMP1 NFkB inh: -8; Shn3 3UTR inh: -18; HIF-2a block: -13; MITF TRPM1 inh: 10; TROY signal inh: -9

What do the screens show for `O=C(CNC1CCCCC1)Nc1ccc(Cl)cc1`?
TWEAK-Fn14 inh: -17; LMP1 NFkB inh: -5; Shn3 3UTR inh: -5; HIF-2a block: -4; MITF TRPM1 inh: -16; TROY signal inh: 3

Results for COc1ccc(NC(=O)C2C(c3ccccc3)C2(Cl)Cl)c(OC)c1 (stereo unspecified) ?
TWEAK-Fn14 inh: 32; LMP1 NFkB inh: -3; Shn3 3UTR inh: 11; HIF-2a block: 1; MITF TRPM1 inh: 9; TROY signal inh: 28
